Test results from PubChem BioAssay (NCI).
“And” between values parts separate entries of the source, which are not always exact repeats. Equal values may be shown once. This is part of a sample that, as a whole, favours compounds with a hit. Of some 83,000 tested, about 20% had one in any assay.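 Note: values are percent growth. 100 is the growth of untreated cells, values between 100 and 0 indicate rising inhibition; between -100 and 0 indicates cell death.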 Unmarked numbers belong to inactive results. The source made the active and inactive calls. The calls were made as follows: active = growth percent below 10; inactive = the rest.

What follows are compounds tested on MDA-MB-468 breast (assay: NCI-60 one-dose screen, 48 h (100 = growth as untreated, 0 = no growth, -100 = all killed)). Conditions: 10 µM unless noted.
In the case of `Cc1ccc(/C=C/C(=N/N=C(N)N)c2ccccc2)cc1`, the growth is reported as -6.79% (active).
For `Cc1ccc2c(c1)-c1cc(C)nn1-c1ccc(C#N)cc1O2`, the growth was 40.9%.
`CCOc1cc2ncc(C#N)c(Nc3ccc(F)c(Cl)c3)c2cc1NC(=O)CC1CCSS1` (stereo not drawn) was tested, and the growth was -74.2% (active).
In the case of `OC(c1cc2cc(Br)ccc2c2cc(Br)ccc12)C1CCCCN1` (stereo not drawn), the growth is reported as -83.1% (active).
In the case of `CCCCn1c(=O)c(C2CNC(=O)c3ccccc3N2)cc2ccccc21` (stereo not drawn), the growth is reported as 107%.
`O=C(N/N=C/C=C\c1ccccc1)C(=O)N/N=C/C=C/c1ccccc1` showed a growth of 105%.
`CCN1C(=S)N(CC)C2C1NN=C1SC(c3ccccc3)=CC(=O)N12` (stereo not drawn) was tested, and the growth was 92.6%.
`CCS(=O)(=O)N[C@@H]1O[C@H](COC(C)=O)C(OC(C)=O)[C@H](OC(C)=O)C1OC(C)=O` (stereo partly drawn) was tested, and the growth was 100%.
With `Clc1ccc(C2=Nc3cccc4cccc(c34)N2)cc1Cl` the growth was -43.8% (active).
`COC(=O)c1c2c(c(C)[n+]([O-])c1C)C(=O)C(NCCN1CCOCC1)=CC2=O` was tested, and the growth was 28.8%.
With `Nc1nc(NC2CC2)cc(-c2cccc(Cl)c2Cl)n1` the growth was 30.8%.
`CN(C)CCNC(=O)n1cc(-c2ccncc2)c(-c2cc(O)cc(Cl)c2)n1` was tested, and the growth was 84.1%.
For `Cn1c2ccccc2c2nnc(N/N=C/c3ccccn3)nc21`, the growth was -25.1% (active).
`Cc1ccc(C2=Nc3c(ccc4c(C)c(C)c(=O)oc34)OC2)cc1` gave a growth of 113%.
Compound `O=C(CSCC(=O)N/N=C/c1ccccc1O)N/N=C\c1ccccc1O` has a growth of 15.6%.
`CC(=O)c1ccc(Nc2nc(SCC(C)C)nc(-c3ccccc3)c2C#N)cc1` was tested, and the growth was 73.7%.
`COc1ccc(-c2cc(C(=O)N=Nc3c(O)[nH]c4ccccc34)no2)cc1` showed a growth of 106%.
`O=C1Nc2cc(-c3cccc(O)c3)ccc2/C1=C/c1ccc[nH]1` was tested, and the growth was 7.4% (active).
`OC(c1ccccc1)c1ccccn1` (stereo not drawn) gave a growth of 103%.
Compound `O=S(=O)(c1ccccc1)n1cc2c(c1-c1ccccc1)CCc1sc(Nc3ccccc3)nc1-2` has a growth of 73.3%.
In the case of `N#Cc1ccc(/C=C/C(=O)c2ccccc2)cc1`, the growth is reported as 43.5% and 48.9%.
With `CCCCCCCCCCCC1=NC(C)(C)CN1C(C)C` the growth was -1.36% (active).
`C/C(=N\NC(N)=S)c1nc2ccc(Cl)cc2[nH]1` was tested, and the growth was 44.2%.
In the case of `OCC1OC(n2cnc3c(=S)nc[nH]c32)C(O)C1O` (stereo not drawn), the growth is reported as -6.42% (active).
`C=CCc1cc(OC)c(OC)c(OC)c1` gave a growth of 91%.
`Cc1c(Cl)cccc1NS(=O)(=O)c1ccccc1` showed a growth of 93.2%.
`COc1ccc(NC(=O)c2ccc(Cl)cc2Cl)cc1` gave a growth of 96.5%.
For `Clc1c(Cl)[n+](Cc2ccc3ccccc3c2)cn1Cc1ccc2ccccc2c1`, the growth was -22.6% (active).
